Screening results as filed in PubChem BioAssay.
An excerpt weighted towards active compounds, which were near 19% of everything screened.
KB-V1 MDR tox = kills drug-selected multidrug resistant KB-V1 cells; KB-V1 MDR cells viability, CellTiter-Glo, 72 h; Potency, µM (series often up to 46.1 µM), actives largely listed as cytotoxic; actives 3.4% (n = 400,000); further: nearly all actives have a fitted effect of over 60% in size
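Drug-selected KB-V1 cells, grown in DMEM lacking phenol red with 10% FBS, receive compound titrations; after three days at 37 degrees C, surviving cell ATP is quantified by CellTiter-Glo luminescence and responses normalized and curve-fitted.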
TDP1 cell CPT = growth inhibition of DT40 Tdp1-/-;hTDP1 cells with camptothecin (screen for TDP1 inhibitors); chicken DT40 Tdp1-/-;hTDP1 cells + 20 nM CPT, ATP luminescence, 48 h; Potency, µM (titrated, usually from 46.2 µM), for inactives: at the top dose activity change, negative = growth inhibition, hits mostly inhibitors; actives 12% (n = 420,000); further: nearly all actives have a fitted effect of over 55% in size
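Cell growth measured by CellTiter-Glo luminescence after a minimum 48 h, 37 C compound exposure with 20 nM CPT in Tdp1-knockout DT40 cells stably expressing hTDP1, seeded 400/well; qHTS titration format.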
KB-3-1 tox = kills parental KB-3-1 adenocarcinoma cells | KB-3-1 viability, CellTiter-Glo ATP luminescence, 72 h | Potency, µM (series often up to 46.1 µM), usual class: cytotoxic | actives 1.4% (n = 400,000) | AID 1347075; further: nearly all actives have a fitted effect of over 60% in size
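Viability of parental KB-3-1 cells, measured by CellTiter-Glo luminescence, followed a 72 h incubation at 37 °C with pinned compounds in phenol-red-free DMEM containing 10% FBS.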
HT1080-NT tox = kills 2HG-producing HT-1080-NT fibrosarcoma cells; Potency, µM (highest dose often 46.1 µM), inactives show top-dose activity, negative = less viability, hits mostly cytotoxic; HT-1080-NT fibrosarcoma viability, CellTiter-Glo ATP luminescence, 48 h; AID 686970; actives 1.6% (n = 360,000);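 further: NT is the 2HG producing partner of a matched IDH1 knockdown line; 0% = DMSO-treated cells and -100% = media-only wells without cells; nearly all actives have a fitted effect of over 55% in size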
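Fibrosarcoma NT cells, 750 per well in 5% FBS RPMI, were exposed to compound for 48 hours. Viability: CellTiter-Glo luminescence.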
DT40 TDP1 no CPT = qHTS for Inhibitors of human tyrosyl-DNA phosphodiesterase 1 (TDP1): qHTS in cells in absence of CPT; DT40 Tdp1-/- hTDP1 cells, no CPT, ATP luminescence, 48 h; Potency, µM (series often up to 46.2 µM), for inactives: at the top dose activity change, negative = growth inhibition, usual class: inhibitors; actives 15% (n = 420,000); AID 686978, 2013; further: nearly all actives have a fitted effect of over 55% in size
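DT40 Tdp1-/-;hTDP1 cells, no CPT (DMSO vehicle only), 400 cells/well; compounds pin-transferred; ≥48 hr, 37 °C; CellTiter-Glo 30 min RT dark, luminescence read.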
HT1080 IDH1KD tx = toxicity to HT-1080 IDH1 knockdown cells (counter line); HT-1080 IDH1 knockdown viability, ATP luminescence, 48 h; Potency, µM (highest dose often 46.1 µM), inactives show top-dose activity, negative = toxicity, hits mostly cytotoxic; actives 2% (n = 360,000);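 further: 0% = DMSO wells and -100% = cell-free medium wells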
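% activity derives from luminescence (CellTiter-Glo), normalised to DMSO and no-cell wells. HT-1080-IDH1KD cells, 750/well, had 48 h compound exposure at 37 °C.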
Numbers without * were called inactive. The call rests on the fitted dose curve; in most records, active means well fitted curve in the direction sought with a large enough effect; inconclusive means small, poorly fitted or top-dose-only effect, or another doubt; inactive means no such curve, though single readings can be large; an effect the other way counts as inactive or inconclusive. Unless noted, on the % scale 0 is the no-effect control and ±100 the full control effect; potency means the concentration at half of the fitted maximal effect.

For O=c1cc(N2CCN(c3ccccc3)CC2)[nH]c(=O)n1-c1ccccc1 the results were KB-V1 MDR tox inactive, TDP1 cell CPT -21%, KB-3-1 tox inactive, HT1080-NT tox 2%, DT40 TDP1 no CPT 12% and HT1080 IDH1KD tx 1%.
`CCN(CC)c1ccc2cc(C(N)=O)c(=O)oc2c1` gave KB-V1 MDR tox inactive, TDP1 cell CPT -16%, KB-3-1 tox inactive, HT1080-NT tox -9%, DT40 TDP1 no CPT -29% and HT1080 IDH1KD tx -13%.
Screening Cc1oc(-c2ccc(-c3ccccc3)cc2)nc1CN(CCO)C(C)C returned KB-V1 MDR tox inactive, TDP1 cell CPT 15%, KB-3-1 tox inactive, HT1080-NT tox inconclusive, DT40 TDP1 no CPT inconclusive and HT1080 IDH1KD tx 23µM*.
Screening CC(C)CN1CC[C@@]2(CCCN(C(=O)c3cccc(F)c3)C2)C1 returned TDP1 cell CPT 5% and DT40 TDP1 no CPT -2%.
For CCN(CC)CCN(C(=O)/C=C/c1cccs1)c1nc2ccc(F)cc2s1 the results were KB-V1 MDR tox inactive, TDP1 cell CPT inconclusive, KB-3-1 tox inactive, HT1080-NT tox -21%, DT40 TDP1 no CPT inconclusive and HT1080 IDH1KD tx -10%.
Screening COc1ccc(C(=O)CC2(O)C(=O)N(CCc3ccccc3)c3ccc(Br)cc32)cc1OC (stereo not given) returned KB-V1 MDR tox inactive, TDP1 cell CPT 16µM*, KB-3-1 tox inactive and DT40 TDP1 no CPT inconclusive.
Screening O=C(CN1C(=O)NC(c2ccccc2)(c2ccccc2)C1=O)NCCc1ccc(F)cc1 returned KB-V1 MDR tox inactive, TDP1 cell CPT -1%, KB-3-1 tox inactive, HT1080-NT tox -21%, DT40 TDP1 no CPT inconclusive and HT1080 IDH1KD tx -23%.
`CCOC(=O)CC(C)(C)/C(C)=N/Nc1ccc([N+](=O)[O-])cc1[N+](=O)[O-]` gave KB-V1 MDR tox inconclusive, TDP1 cell CPT inconclusive, KB-3-1 tox inactive, HT1080-NT tox -3%, DT40 TDP1 no CPT 15µM* and HT1080 IDH1KD tx -15%.
`Cc1ccc(-c2nn(-c3ccc(F)cc3)cc2C(=O)NCC2CCCO2)cc1` (stereo not given) gave KB-V1 MDR tox inconclusive, TDP1 cell CPT inconclusive, KB-3-1 tox inactive, HT1080-NT tox -23%, DT40 TDP1 no CPT inconclusive and HT1080 IDH1KD tx -11%.
`N/C(=N\OS(=O)(=O)c1ccc(Cl)cc1)c1ccccn1` gave KB-V1 MDR tox inconclusive, TDP1 cell CPT inconclusive, KB-3-1 tox inconclusive, HT1080-NT tox -6%, DT40 TDP1 no CPT 16µM* and HT1080 IDH1KD tx -11%.
Screening CC(NC(=O)Cc1cccs1)C(c1cccs1)N1CCN(c2ccccc2)CC1 (stereo not given) returned KB-V1 MDR tox inactive, TDP1 cell CPT inconclusive, KB-3-1 tox inactive, HT1080-NT tox 0%, DT40 TDP1 no CPT inconclusive and HT1080 IDH1KD tx 0%.
`Cc1ccc2c(c1)c1c(n2CC(O)Cn2c(C)nc3ccccc32)C(=O)CCC1` (stereo not given) gave KB-V1 MDR tox inactive, TDP1 cell CPT 26µM*, KB-3-1 tox inconclusive, HT1080-NT tox 19%, DT40 TDP1 no CPT 18µM* and HT1080 IDH1KD tx 8%.
`COc1cccc(/C=N/NC(=O)CC(=O)NCCc2ccc(OC)c(OC)c2)c1` gave KB-V1 MDR tox inactive, TDP1 cell CPT -22%, KB-3-1 tox inactive, HT1080-NT tox 12%, DT40 TDP1 no CPT -23% and HT1080 IDH1KD tx 11%.
